The results in this text go back to PubChem BioAssay (NCI).

Assay in all cases: NCI-60 one-dose screen, 48 h (100 = growth as untreated, 0 = no growth, -100 = all killed)
Settings in all cases: 10 µM unless noted

In test [1] the test system is SK-MEL-2 melanoma.
The subject of test [2] is EKVX NSCLC.
Test [3] has as its system SN12C renal.
The test system of test [4] is UO-31 renal.
In test [5] the test system is TK-10 renal.
Test [6] has as its system ACHN renal.
Test [7] deals with CAKI-1 renal.
Test [8] relates to A498 renal.
Test [9] has as its system CCRF-CEM leukemia.
Test [10] relates to MOLT-4 leukemia.
For test [11], the system named is SR leukemia.
Test [12] deals with RPMI-8226 leukemia.
In test [13] the test system is OVCAR-8 ovarian.
Test [14] relates to OVCAR-5 ovarian.
Test [15] relates to OVCAR-4 ovarian.
Test [16] concerns SK-OV-3 ovarian.
Test [17] has as its system IGROV1 ovarian.
Test [18] relates to OVCAR-3 ovarian.
Test [19] concerns HS 578T breast.
In test [20] the test system is NCI/ADR-RES ovarian.

This is part of a sample that, as a whole, favours compounds with a hit. Of some 83,000 tested, about 20% had one in any assay.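 Each cell line was grown in a 96-well plate and treated with one concentration of compound for 48 hours. Values below 10 were considered active.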 A number with no mark means an inactive call. Active and inactive are the calls of the source.

As for `CC/C=C\C[C@H](O)C/C=C1/C(=O)C=C[C@@H]1C/C=C\CCCC(=O)NC(C)C`, the growth in test [1] is 28.8%; in test [2], 28.4%; in test [3], -11.1% (active); in [4], -61.8% (active); in test [5] it was -0.347% (active); in [6], -82.5% (active). Further, the growth in test [7] was -0.696% (active); in [8], 98.5%; in test [9], -13% (active); in test [10] it was -17.7% (active); in test [11], -24.9% (active); in [12] it was -5.29% (active). In addition, the growth in [13] was -12.5% (active); in test [14], 41.6%; in test [15], 35.6%; in test [16], 21.4%; in test [17], 14.8%; in [18], -6.93% (active). For the same molecule, the figures for the growth in [19] and in [20] were 46.6% and 15.9%, respectively.

Regarding `CCOC(=O)Cc1cnn(C)c1NC(=O)c1ccc(Cl)cc1NC(C)=O`, the growth in test [1] is 84.6%; in [2], 76.3%; in test [3] it was 94.8%; in test [4] it was 91.6%; in test [5], 78.8%; in test [6] it was 111%. Further, the growth in test [7] was 64.8%; in test [8], 105%; in [9], 97.8%; in test [10], 102%; in test [11], 104%; in test [12] it was 102%. The growth was 99.8% in [13]; 99.3% in test [14]; 110% in [15]; 102% in test [16]; 105% in test [17]; 108% in test [18]. The growth was 97% in test [19] and 106% in test [20].

`CC[C@H](CO)Nc1nc(NCc2ccccc2)n2ncc(C(C)C)c2n1`: the growth was 11.1% in test [1]; 0.263% (active) in test [2]; 17.1% in [3]; 10% in test [4]; 15.6% in [5]; 4.26% (active) in [6]. Also, the growth in [7] is 9.58% (active); in test [8] it was -21% (active); in [9], -0.868% (active); in test [10], -12.9% (active); in test [11] it was -44.9% (active); in test [12] it was -40.6% (active). Besides, the growth was 28.6% in test [13]; 22.4% in test [14]; 11.8% in test [15]; 51.5% in test [16]; 14.5% in test [17]; 5.88% (active) in test [18]. The growth in test [19] was 7.24% (active); in test [20], 19.5%.

As to `COc1cc(/C=C2\CN(C(=O)CCN3CCC(=NO)CC3)C/C(=C\c3cc(OC)c(OC)c(OC)c3)C2=O)cc(OC)c1OC`, the growth in [1] is -26.9% (active); in test [2], -36.1% (active); in test [3] it was -9.11% (active); in test [4], -96.2% (active); in [5], -69.2% (active); in [6], -44.2% (active). Besides, the growth in test [7] was -77.2% (active); in test [8], -87.2% (active); in [9], -37.3% (active); in test [10], 2.41% (active); in test [11], 9.11% (active); in [12], -40.1% (active). Also, the growth in test [13] is 1.55% (active); in test [14], -65.4% (active); in [15], -82.4% (active); in test [16], -7.89% (active); in test [17], -53.4% (active); in [18], -97.6% (active). Besides, the growth in test [19] was 6.39% (active); in [20], 9.97% (active).

On to `C/C(Cc1ccc(Cl)cc1)=C(\c1ccc(OCCN2CCCCCC2)cc1)c1ccc(OC(=O)C2CCCCC2)cc1`, for which the growth in test [1] is 81.6%; in test [2] it was 81%; in test [3], 67%; in test [4], 40.9%; in test [5], 84.1%; in test [6], 87%. Besides, the growth in test [7] is 80.8%; in test [8] it was 82%; in test [9], 55.3%; in [10], 25.6%; in test [11], -0.529% (active); in test [12] it was 37.2%. Moreover, the growth in test [13] was 66.2%; in test [14], 73.4%; in test [15], 80.6%; in test [16], 88.1%; in test [17], 46.8%; in [18] it was 71.8%. The growth in test [19] is 56.3%; in test [20], 70.4%.

On to `CNCCCn1c2c(c3ccc([N+](=O)[O-])cc3c1=O)C(=O)c1cc(OC)cnc1-2`, for which the growth in test [1] was -43.9% (active); in test [2], 4.21% (active); in test [3] it was -29.7% (active); in [4], -78.4% (active); in test [5] it was -23.9% (active); in [6] it was -65.2% (active). The growth in test [7] is -83.4% (active); in test [8], -97% (active); in test [9], -31.9% (active); in [10] it was -10.9% (active); in test [11], 2.17% (active); in [12] it was -25.9% (active). Also, the growth in [13] was -14.9% (active); in test [14], 1.76% (active); in test [15] it was -25.9% (active); in test [16] it was -15.8% (active); in test [17], 0.722% (active); in test [18], -45.1% (active). Moreover, the growth in test [19] was 15.6%; in [20], -28.8% (active).

`CCN(C(=O)CN1CCN(c2cc3c(cc2F)c(=O)c(C(=O)O)cn3CC)CC1)c1nc(-c2ccccc2)cs1`: the growth in [1] was -15.3% (active); in test [2], 21.2%; in test [3], 2.74% (active); in [4] it was 12.4%; in test [5], 14.6%; in [6] it was 8.13% (active). Also, the growth is 11.7% in test [7]; -6.64% (active) in [8]; 14% in test [9]; 11.4% in test [10]; -11% (active) in test [11]; -3.49% (active) in test [12]. Also, the growth is 7.67% (active) in test [13]; 35.6% in test [14]; 3.24% (active) in test [15]; -2.59% (active) in test [16]; 23.3% in test [17]; 16.8% in test [18]. For the same molecule, the growth is 13.6% in [19] and 5.3% (active) in test [20].
